Records with an inconclusive call do not appear. Calls of active or inactive are those of the source. How the source made its calls, unless noted: active means hit-call score of the fitted dose curve at least 0.9, where 1 is the maximum; inconclusive means response in the unintended direction; inactive means score below 0.9.
Target: Retinoic acid receptor RXR-alpha (Homo sapiens) (UniProt P19793)
Test: TOX21_TR_RXR_BLA_Antagonist_Followup_ratio: Tox21 Thyroid Hormone Receptor beta Retinoid X Receptor alpha (RXRa) Antagonism Beta-lactamase (BLA) Follow-Up Assay, Ratio (AID 2283972)
Outline: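 RXRa-UAS-bla HEK293T cells, 2,500/well in phenol red-free DMEM with 2% charcoal-stripped FBS, 5 h attachment, then compounds (11 concentrations, triplicate) for 16 h at 37C; FRET-B/GCCF4-AM substrate 2 h RT; 460:530 nm ratio, loss of signal vs DMSO.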

Sequence of Retinoic acid receptor RXR-alpha (Homo sapiens) (P19793 whole entry, looked up): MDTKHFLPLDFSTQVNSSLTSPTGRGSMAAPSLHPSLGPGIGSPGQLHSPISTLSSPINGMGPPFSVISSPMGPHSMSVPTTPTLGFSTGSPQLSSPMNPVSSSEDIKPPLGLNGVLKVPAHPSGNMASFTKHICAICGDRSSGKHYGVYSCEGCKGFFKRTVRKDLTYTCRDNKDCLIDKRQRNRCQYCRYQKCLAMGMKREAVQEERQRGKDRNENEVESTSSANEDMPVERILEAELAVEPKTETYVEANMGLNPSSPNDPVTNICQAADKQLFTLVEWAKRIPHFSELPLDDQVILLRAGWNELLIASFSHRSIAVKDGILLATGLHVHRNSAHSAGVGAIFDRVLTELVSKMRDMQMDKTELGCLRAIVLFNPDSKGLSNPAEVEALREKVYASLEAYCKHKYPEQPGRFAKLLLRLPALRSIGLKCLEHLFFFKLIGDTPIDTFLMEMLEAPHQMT

SMILES	outcome	AC50
CCC[C@@]1(CCc2ccccc2)CC(O)=C([C@H](CC)c2cccc(NS(=O)(=O)c3ccc(C(F)(F)F)cn3)c2)C(=O)O1	inactive	–
NC(N)=NCc1cccc(I)c1	inactive	–
Nc1c2ccccc2nc2ccccc12	inactive	–
O=C1C(=O)c2ncccc2-c2cccnc21	inactive	–
CC1(C)N=C(N)N=C(N)N1c1ccc(Cl)cc1	inactive	–
COC(=O)Nc1nc2ccc(Sc3ccccc3)cc2[nH]1	inactive	–
C#CCC(Cc1cnc2nc(N)nc(N)c2n1)c1ccc(C(=O)N[C@@H](CCC(=O)O)C(=O)O)cc1 (some centres undefined)	–	0.448 µM (active)
O=c1[nH]c(=O)n([C@H]2C[C@H](O)[C@@H](CO)O2)cc1F	inactive	–
Cc1nc2ccccc2n1Cc1ccc(Cl)cc1	inactive	–
C[n+]1c2cc(N)ccc2cc2ccc(N)cc21 (tested in a mixture with another compound)	–	19.2 µM (active)
CC[C@@]1(O)C(=O)OCc2c1cc1n(c2=O)Cc2cc3c(CN(C)C)c(O)ccc3nc2-1	inactive	–
O=C(O)c1cccc(-c2noc(-c3ccccc3F)n2)c1	inactive	–
Oc1c(I)cc(I)c2cccnc12	inactive	–
Cc1cc(Nc2ccccc2C(=O)O)ccc1Cl	inactive	–
CC(C)=CCC1=C(O)c2ccccc2C(=O)C1=O	inactive	–

System: not listed separately
Test: TOX21_TR_RXR_BLA_Antagonist_Followup_viability: Viability Assessment in the Tox21 Thyroid Hormone Receptor beta Retinoid X Receptor alpha (RXRa) Antagonism Beta-lactamase (BLA) Follow-Up Assay (AID 2283979)
Outline: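 RXRa-bla HEK293T cells (2,500/well, phenol red-free DMEM, 2% charcoal-stripped FBS) were attached 5 h, then exposed to compounds at 11 concentrations in triplicate for 16 h at 37C. Viability measured by CellTiter-Glo ATP luminescence, bidirectional fitting versus DMSO.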

SMILES	outcome	AC50
CCC[C@@]1(CCc2ccccc2)CC(O)=C([C@H](CC)c2cccc(NS(=O)(=O)c3ccc(C(F)(F)F)cn3)c2)C(=O)O1	inactive	–
NC(N)=NCc1cccc(I)c1	inactive	–
Nc1c2ccccc2nc2ccccc12	–	10.6 µM (active)
CCCC(=O)O[C@]1(C(=O)CCl)[C@@H](C)C[C@H]2[C@@H]3CCC4=CC(=O)C=C[C@]4(C)[C@@]3(F)C(=O)C[C@@]21C	inactive	–
CCCCCCNC(=O)n1cc(F)c(=O)[nH]c1=O	inactive	–
CO[C@H]1C[C@@H]2CC[C@@H](C)[C@@](O)(O2)C(=O)C(=O)N2CCCC[C@H]2C(=O)O[C@H]([C@H](C)C[C@@H]2CC[C@@H](OCCO)[C@H](OC)C2)CC(=O)[C@H](C)/C=C(\C)[C@@H](O)[C@@H](OC)C(=O)[C@H](C)C[C@H](C)\C=C/C=C/C=C/1C	inactive	–
O=C1C(=O)c2ncccc2-c2cccnc21	inactive	–
CC1(C)N=C(N)N=C(N)N1c1ccc(Cl)cc1	inactive	–
COC(=O)Nc1nc2ccc(Sc3ccccc3)cc2[nH]1	inactive	–
C#CCC(Cc1cnc2nc(N)nc(N)c2n1)c1ccc(C(=O)N[C@@H](CCC(=O)O)C(=O)O)cc1 (some centres undefined)	–	0.542 µM (active)
O=c1[nH]c(=O)n([C@H]2C[C@H](O)[C@@H](CO)O2)cc1F	inactive	–
Cc1nc2ccccc2n1Cc1ccc(Cl)cc1	inactive	–
C[n+]1c2cc(N)ccc2cc2ccc(N)cc21 (tested in a mixture with another compound)	–	16.5 µM (active)
O=C(O)c1cccc(-c2noc(-c3ccccc3F)n2)c1	inactive	–
Oc1c(I)cc(I)c2cccnc12	inactive	–
Cc1cc(Nc2ccccc2C(=O)O)ccc1Cl	inactive	–
CC(C)=CCC1=C(O)c2ccccc2C(=O)C1=O	inactive	–

System: not listed separately
Test: CCTE_Harrill_HTTr_Viability_MCF7: CCTE's 6-hour Cell Viability Assessment for the High-Throughput Transcriptomics (HTTr) Platform, in MCF-7 cells cultured in DMEM + 10% fetal bovine serum, Harrill Lab (AID 2284010; active means hit-call score of the fitted dose curve at least 0.9, where 1 is the maximum; inactive means score below 0.9)
Outline: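 PI exclusion, high-content imaging; 8-pt dilution series, 6 h exposure; bidirectional fit vs DMSO (neg. ctrl/baseline); gain of signal = loss of membrane integrity.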

SMILES	outcome
CO[C@@H]1[C@H](OC(=O)/C=C/C=C/C=C/C=C/C(=O)O)CC[C@]2(CO2)[C@H]1[C@@]1(C)O[C@@H]1CC=C(C)C	inactive
Clc1cccc(Cl)c1NC1=NCCN1	inactive
CC(=O)NCCCS(=O)(=O)O	inactive
C1=CCC(c2ccccc2)CC1 (centres undefined)	inactive
CN(C)CCOC(=O)COc1ccc(Cl)cc1	inactive
CCCCC(=O)O[C@]1(C(=O)CO)[C@@H](C)C[C@H]2[C@@H]3CCC4=CC(=O)C=C[C@]4(C)[C@@]3(F)[C@@H](O)C[C@@]21C	inactive
NNc1nncc2ccccc12	inactive
O=C(O)CN(CCN(CC(=O)O)CC(=O)O)CC(=O)O	inactive
CCOC(=O)n1ccn(C)c1=S	inactive
CC1(C)[C@@H](O[C@H]2O[C@H](C(=O)O)[C@@H](O)[C@H](O)[C@H]2O[C@@H]2O[C@H](C(=O)O)[C@@H](O)[C@H](O)[C@H]2O)CC[C@]2(C)[C@H]3C(=O)C=C4[C@@H]5C[C@@](C)(C(=O)O)CC[C@]5(C)CC[C@@]4(C)[C@]3(C)CC[C@@H]12	inactive
COc1ccc(Cl)cc1C(=O)NCCc1ccc(S(=O)(=O)NC(=O)NC2CCCCC2)cc1	inactive

System: not listed separately
Test: CCTE_Harrill_HTTr_Apoptosis_MCF7: CCTE's 6-hour Apoptosis Assessment for the High-Throughput Transcriptomics (HTTr) Platform, in MCF-7 cells cultured in DMEM + 10% fetal bovine serum, Harrill Lab (AID 2284011; active means hit-call score of the fitted dose curve at least 0.9, where 1 is the maximum; inactive means score below 0.9)
Outline: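 MCF-7 cells in DMEM + 10% FBS exposed 6 h to chemicals over an eight-point dilution series. Caspase-3/7 activation imaged by high-content CellEvent Green staining; fitted bidirectionally versus DMSO.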

SMILES	outcome
CO[C@@H]1[C@H](OC(=O)/C=C/C=C/C=C/C=C/C(=O)O)CC[C@]2(CO2)[C@H]1[C@@]1(C)O[C@@H]1CC=C(C)C	inactive
Clc1cccc(Cl)c1NC1=NCCN1	inactive
CC(=O)NCCCS(=O)(=O)O	inactive
C1=CCC(c2ccccc2)CC1 (centres undefined)	inactive
CN(C)CCOC(=O)COc1ccc(Cl)cc1	inactive
CCCCC(=O)O[C@]1(C(=O)CO)[C@@H](C)C[C@H]2[C@@H]3CCC4=CC(=O)C=C[C@]4(C)[C@@]3(F)[C@@H](O)C[C@@]21C	inactive
NNc1nncc2ccccc12	inactive
O=C(O)CN(CCN(CC(=O)O)CC(=O)O)CC(=O)O	inactive
CCOC(=O)n1ccn(C)c1=S	inactive
CC1(C)[C@@H](O[C@H]2O[C@H](C(=O)O)[C@@H](O)[C@H](O)[C@H]2O[C@@H]2O[C@H](C(=O)O)[C@@H](O)[C@H](O)[C@H]2O)CC[C@]2(C)[C@H]3C(=O)C=C4[C@@H]5C[C@@](C)(C(=O)O)CC[C@]5(C)CC[C@@]4(C)[C@]3(C)CC[C@@H]12	inactive
COc1ccc(Cl)cc1C(=O)NCCc1ccc(S(=O)(=O)NC(=O)NC2CCCCC2)cc1	inactive

From PubChem BioAssay (EPA / NIEHS)
